In PubChem BioAssay AID1851 (National Center for Advancing Translational Sciences (NCATS), 2009):
The whole screen tested about 16,000 compounds, of which about 5,800 (36%) were called active. Not shown: some 23% with an inconclusive outcome. Calls come from the whole dose curve; as a rule, active = well fitted curve in the direction sought with a large enough effect; inconclusive = small, poorly fitted or top-dose-only effect, or effect the other way; inactive = no such curve, though single readings can be large or run the other way. The list shows a part of the results.

target: Cytochrome P450 2C19 (Homo sapiens) (UniProt P33261); assay: Cytochrome panel assay with activity outcomes; conditions: recombinant CYP, pro-luciferin dealkylation, luminescence, p450-cyp2c19; series mostly up to 57.1 µM; activity, negative = inhibition: at the top concentration
Sequence (P33261 whole entry, looked up): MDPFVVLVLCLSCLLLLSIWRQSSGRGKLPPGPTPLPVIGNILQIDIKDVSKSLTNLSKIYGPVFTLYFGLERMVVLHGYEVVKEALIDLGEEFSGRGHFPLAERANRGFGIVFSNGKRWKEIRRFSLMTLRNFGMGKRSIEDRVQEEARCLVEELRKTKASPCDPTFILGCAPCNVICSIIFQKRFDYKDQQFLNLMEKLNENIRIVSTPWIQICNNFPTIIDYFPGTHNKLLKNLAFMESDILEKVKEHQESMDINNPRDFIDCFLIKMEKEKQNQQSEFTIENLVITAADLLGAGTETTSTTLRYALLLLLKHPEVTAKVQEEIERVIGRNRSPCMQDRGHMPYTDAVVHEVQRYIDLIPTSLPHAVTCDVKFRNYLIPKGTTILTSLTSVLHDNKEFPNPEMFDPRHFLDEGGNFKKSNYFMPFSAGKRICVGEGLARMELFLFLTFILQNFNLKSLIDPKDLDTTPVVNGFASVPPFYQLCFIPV
% is set by controls: 0 for no effect and ±100 for the full control effect.

Q: For `Cc1ccc(/C=N\NC(=O)c2cc(OCC(F)(F)F)ccc2OCC(F)(F)F)cc1`, which “activity, negative = inhibition” value is on record?
A: -0.0019% (inactive)

Q: With `Cc1ccc(-c2ccc(/C=N\NC(=O)c3cc4c(ccc5ccccc54)o3)o2)cc1[N+](=O)[O-]` as the compound, how does the “activity, negative = inhibition” value read?
A: -10.5% (inactive)

Q: Which “activity, negative = inhibition” value does the source give for `c1ccc2c(NCCN3CCOCC3)nc(-c3ccoc3)nc2c1` here?
A: -14.3% (inactive)

Q: How did the activity, negative = inhibition turn out when `C/C(CCN1CCc2nc(-c3ccccc3)c(-c3ccccc3)cc2C1)=N\OC[C@@H](O)COCc1ccco1` was run?
A: -21.9% [at 11.4 µM] (inactive)

Q: How did the “activity, negative = inhibition” value turn out when `O=C(c1ccccc1NS(=O)(=O)c1cccc([N+](=O)[O-])c1)N1CCOCC1` was run?
A: -8.87% (inactive)

Q: How did the “activity, negative = inhibition” value turn out when `Cc1noc(C)c1C(=O)N1CCC2(CCN(Cc3cc(C(F)(F)F)cc(C(F)(F)F)c3)CC2)CC1` was run?
A: -3.13% (inactive)

Q: For `S=C(S)NCCN1CCNCC1`, which activity, negative = inhibition is on record?
A: -11.3% [at 11.4 µM] (inactive)

Q: For `COc1ccc(-n2c(=O)c(-c3cn(C)c4ccccc34)nc3cnc(OC)nc32)cc1`, which “activity, negative = inhibition” value is on record?
A: -5% (inactive)

Q: Which AC50 does the source give for `COc1cc(O)oc1C=Nc1ccc(C(F)(F)F)cc1` here?
A: 7.08 µM (active)

Q: Which AC50 does the source give for `Cc1cccc(NC(=S)c2nc3ccccc3s2)c1` here?
A: 5.62 µM (active)

Q: How did the “activity, negative = inhibition” value turn out when `Cc1nc2ccccn2c1/C(O)=C1\C(=O)C(=O)N(CCCn2ccnc2)C1c1ccncc1` (configuration not stated) was run?
A: -21.1% (inactive)

Q: How did the AC50 turn out when `O=C(CS(=O)c1cccc(Cl)c1)Nc1ccccc1Cl` (configuration not stated) was run?
A: 2.51 µM (active)

Q: `CCOC(=O)CSC1=C(C#N)C(C)C2=C(CCCC2=O)N1` (configuration not stated) was tested. Which AC50 did it give?
A: 0.708 µM (active)

Q: For `Cc1nc2c3cnn(-c4ccc(C)c(C)c4)c3ncn2n1`, which AC50 is on record?
A: 10 µM (active)

Q: Which AC50 does the source give for `N#Cc1cccc(-c2nccc(NCc3cccs3)n2)c1` here?
A: 3.98 µM (active)

Q: `CCCCCC/C(C)=C1/SC(=S)NC1=O` was tested. Which AC50 did it give?
A: 3.55 µM (active)

Q: For `Cc1ccc(S(=O)(=O)N2CCN(Cc3ccccc3C(F)(F)F)CC2)cc1`, which AC50 is on record?
A: 2.24 µM (active)

Q: With `Cc1nc2ccccc2n1CC(=O)N/N=C\C=C\c1ccccc1` as the compound, how does the AC50 read?
A: 7.08 µM (active)

Q: Which activity, negative = inhibition does the source give for `c1ccc([C@H](CCN2CCCC2)c2ccccn2)cc1` here?
A: -19.9% [at 11.4 µM] (inactive)

Q: For `Clc1ccc2c(c1)C(N1CCNCC1)=Nc1ccccc1O2`, which activity, negative = inhibition is on record?
A: -17.2% [at 25.6 µM] (inactive)

Q: For `CCN(CC)c1ncnc2c1sc1nc(C)cc(C)c12`, which AC50 is on record?
A: 14.1 µM (active)

Q: `COc1cccc(-c2nccc(NCc3ccccc3OC)n2)c1` was tested. Which AC50 did it give?
A: 5.01 µM (active)

Q: How did the “activity, negative = inhibition” value turn out when `CCN(CC)C(=O)Cn1cnc([N+](=O)[O-])n1` was run?
A: -10.4% (inactive)

Q: `CN(C)c1ccc(C(c2ccc(N(C)C)cc2)c2ccc([N+](=O)[O-])cc2)cc1` was tested. Which activity, negative = inhibition did it give?
A: -36.9% [at 11.4 µM] (inactive)

Q: `COc1ccc2[nH]cc(CCNc3cc(-c4cccc(C#N)c4)ncn3)c2c1` was tested. Which AC50 did it give?
A: 7.94 µM (active)

Q: `CCOC(=O)N1CCN(C(=O)c2cnc3n(c2=O)CCS3)CC1` was tested. Which “activity, negative = inhibition” value did it give?
A: -14.5% (inactive)

Q: With `Cc1ccc(CS(=O)(=O)CCC(=O)NCCCOC(C)C)cc1` as the compound, how does the “activity, negative = inhibition” value read?
A: -10.4% (inactive)

Q: For `O=Nc1c(O)n(Cc2cccc(Cl)c2)c2ccccc12`, which AC50 is on record?
A: 3.55 µM (active)

Q: `Nc1ccc(Nc2ccccc2)cc1` was tested. Which AC50 did it give?
A: 10 µM (active)

Q: Which “activity, negative = inhibition” value does the source give for `N=c1nc(N)nc(N)n1-c1ccc(S(N)(=O)=O)cc1` here?
A: 36.5% [at 11.4 µM] (inactive)

Q: For `NC(=O)C1=CN([C@@H]2O[C@@H](COP(=O)(O)OP(=O)(O)OC[C@@H]3O[C@H](n4cnc5c(N)ncnc54)[C@@H](OP(=O)(O)O)[C@@H]3O)[C@H](O)[C@@H]2O)C=CC1`, which “activity, negative = inhibition” value is on record?
A: 3.48% (inactive)

Q: With `O=C(CS(=O)(=O)c1cccc(Cl)c1)Nc1ccccc1Cl` as the compound, how does the AC50 read?
A: 2.51 µM (active)

Q: Which “activity, negative = inhibition” value does the source give for `CCOC(=O)c1cnc2c(cnn2C)c1NCCCN(C)C` here?
A: -21.4% (inactive)

Q: Which activity, negative = inhibition does the source give for `O=C(O)c1[nH]c2c([N+](=O)[O-])cc([N+](=O)[O-])cc2c1C(=O)O` here?
A: 39.2% [at 11.4 µM] (inactive)

Q: Which activity, negative = inhibition does the source give for `C[C@@H](N1CCOCC1)[C@@](O)(c1ccccc1)c1ccccn1` here?
A: 5.67% [at 11.4 µM] (inactive)

Q: How did the AC50 turn out when `O=C(CN(c1ccccc1)S(=O)(=O)c1ccccc1[N+](=O)[O-])NN=C1CCCCCCC1` was run?
A: 0.794 µM (active)

Q: For `O=C(NCCO[N+](=O)[O-])c1cccnc1`, which AC50 is on record?
A: 3.98 µM (active)

Q: Which AC50 does the source give for `COC(=O)c1cccc(NC(=O)CCCOc2ccccc2)c1` here?
A: 2.24 µM (active)

Q: For `COc1ccccc1CNC(=O)c1cc2c(C)nn(Cc3ccc(F)cc3)c2s1`, which AC50 is on record?
A: 11.2 µM (active)

Q: With `Brc1ccc(-c2nnc(-c3ccccc3)c(N3CCSCC3)n2)cc1` as the compound, how does the AC50 read?
A: 14.1 µM (active)

Q: `CC1=C(C(=O)OCc2ccccc2)C(c2cccnc2)c2c(n(C)c(=O)n(C)c2=O)N1` (configuration not stated) was tested. Which AC50 did it give?
A: 1 µM (active)

Q: With `CC1(C)CC(=O)C(C=NCCN2CCN(C(=S)Nc3ccc(F)cc3)CC2)=C(O)C1` as the compound, how does the AC50 read?
A: 10 µM (active)

Q: For `CCOc1ccc(NC2=NCC(=O)N2Cc2cccs2)cc1`, which AC50 is on record?
A: 11.2 µM (active)

Q: Which AC50 does the source give for `COc1ccc(-c2csc3c2[N+]2=CCC=C2C3=O)cc1` here?
A: 3.98 µM (active)

Q: For `COc1cccc([C@H]2Oc3ccc(OC)cc3/C(=N\O[C@@H](C)c3cn([C@H](CO)Cc4ccccc4)nn3)[C@@H]2O)c1`, which “activity, negative = inhibition” value is on record?
A: -44.2% [at 11.4 µM] (inactive)

Q: With `CNC(=O)c1nnn(Cc2ccccc2)c1NC(=O)C(F)(F)F` as the compound, how does the “activity, negative = inhibition” value read?
A: -10.7% (inactive)

Q: Which “activity, negative = inhibition” value does the source give for `O=C(c1ccc(S(=O)(=O)N2CCCCCC2)cc1)N1CCC(CN2C(=O)c3cccc4cccc(c34)C2=O)CC1` here?
A: -9.18% (inactive)

Q: `CCN1C(=O)[C@H]2[C@H]3[C@H](O)[C@H](O)C/C(=N/OC[C@@H](O)COCc4ccco4)[C@H]3CC[C@@H]2C1=O` was tested. Which activity, negative = inhibition did it give?
A: -33.5% [at 11.4 µM] (inactive)

Q: How did the “activity, negative = inhibition” value turn out when `Cc1cccc(-c2n[nH]c([N+](=O)[O-])n2)c1` was run?
A: -14.2% (inactive)

Q: With `COC(=O)N1CCC2(CC1)CN(c1ccccn1)C2` as the compound, how does the “activity, negative = inhibition” value read?
A: -43.9% (inactive)

Q: For `CN1CCN(c2ncc3ncc(=O)n(Cc4ccc(F)cc4)c3n2)CC1`, which “activity, negative = inhibition” value is on record?
A: -39.4% (inactive)

Q: Which AC50 does the source give for `CCOc1cccc(CNCCNC(=O)c2nonc2N)c1` here?
A: 15.8 µM (active)

Q: With `CCOc1ccc(NC(=O)N(C2CCCCC2)C(C)c2ccncc2)cc1` (configuration not stated) as the compound, how does the AC50 read?
A: 7.08 µM (active)

Q: Which AC50 does the source give for `COc1ccccc1CCn1c(=O)c(-c2ccc(F)c(F)c2)nc2cncnc21` here?
A: 1.26 µM (active)

Q: For `Cc1ccc(Nc2c([N+](=O)[O-])ccc3c2=NC2(CCCCC2)N=3)cc1`, which AC50 is on record?
A: 2.82 µM (active)

Q: `O=C(NCCCN1CCN(C2CCCCC2)CC1)Nc1ccccc1C(F)(F)F` was tested. Which “activity, negative = inhibition” value did it give?
A: 33.2% (inactive)

Q: With `COc1ccc2oc(-c3ccc(C)c(NC(=O)CSc4ccc(Cl)cc4)c3)nc2c1` as the compound, how does the AC50 read?
A: 0.562 µM (active)

Q: How did the “activity, negative = inhibition” value turn out when `COc1ccc(C(=O)N2CCCCC2)cc1S(=O)(=O)Nc1ccccc1` was run?
A: -27.1% (inactive)

Q: With `O=C(O)CCN1C(=S)CSC1=S` as the compound, how does the activity, negative = inhibition read?
A: 27% [at 11.4 µM] (inactive)

Q: With `O=C(c1cc(C(F)(F)F)cc(C(F)(F)F)c1)N1CCC2(CC1)CN(c1ccccc1)C2` as the compound, how does the “activity, negative = inhibition” value read?
A: -14.2% (inactive)

Q: Which “activity, negative = inhibition” value does the source give for `C[C@@H](CN1CCC(Cc2ccccc2)CC1)[C@H](O)c1ccc(O)cc1` here?
A: 15.6% (inactive)

Q: Which activity, negative = inhibition does the source give for `NCCNS(=O)(=O)c1ccc(N)cc1` here?
A: -4.78% [at 11.4 µM] (inactive)
